# Assay outcomes deposited in PubChem by National Center for Advancing Translational Sciences (NCATS).
# D2 PAM-1 – human D2 receptor positive allosteric modulation | P14416 | DiscoveRx D2 beta-arrestin cells, luminescence, 90 min; 100% = 57 uM dopamine signal | potentiation, % (no concentration beside the values) | 0.23% of 360,000 active | AID 624464; in the data active means potentiation above about 50%; inconclusive means mostly about 30% to 49%
# Target sequence (P14416 whole entry, looked up): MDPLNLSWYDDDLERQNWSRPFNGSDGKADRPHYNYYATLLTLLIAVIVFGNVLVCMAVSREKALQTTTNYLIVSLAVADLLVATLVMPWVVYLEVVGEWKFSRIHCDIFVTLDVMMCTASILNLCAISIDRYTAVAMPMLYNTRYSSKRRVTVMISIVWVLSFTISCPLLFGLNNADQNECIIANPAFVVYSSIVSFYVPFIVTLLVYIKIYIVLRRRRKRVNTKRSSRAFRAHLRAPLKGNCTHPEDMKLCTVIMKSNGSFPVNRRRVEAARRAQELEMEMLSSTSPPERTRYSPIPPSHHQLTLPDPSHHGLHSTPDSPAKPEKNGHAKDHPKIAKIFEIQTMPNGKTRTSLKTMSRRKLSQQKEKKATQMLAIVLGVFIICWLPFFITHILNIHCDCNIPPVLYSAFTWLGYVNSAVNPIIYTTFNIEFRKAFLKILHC
#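 D2 cells co-treated with compound plus 50 nM dopamine (EC20) for 90 min at 37 deg C to detect potentiation. Beta-arrestin recruitment was read as enzyme-fragment luminescence after 1 h at ambient temperature. Full response was set by 57 uM dopamine.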
# D2 ag-1 – activates the human D2 dopamine receptor. AID 624465. P14416. DiscoveRx PathHunter D2 beta-arrestin, luminescence, 90 min; 100% = 57 uM dopamine signal. 0.084% of 360,000 active. activation, % (concentration not given with the values); in the data active means activation above about 40%; inconclusive means between about 15% and that limit
#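 Agonist mode: compounds alone added to overnight-plated D2 PathHunter cells for 90 min at 37 C, with 57 uM final dopamine (EC100) defining full response. Beta-arrestin recruitment detected by chemiluminescent reagent, read after 1 h at ambient temperature.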
# D2 antagonist – D2 dopamine receptor (human) antagonism; 2% of 340,000 active; AID 485344; inhibition, % at 10 µM; HEK293 TREx D2 cells, calcium flux, dopamine EC80; P14416; in the data active means inhibition above about 30%; inactive means below that, where a call was filed; further: 0% is about no effect
#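 In this primary screen, negative modulation is detected by tracking calcium flux after an EC80 dopamine challenge in inducible HEK293 T-REx D2 cells preexposed to test compound for 180 s.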
# D2 PAM-2 – positively modulates the human D2 dopamine receptor allosterically; P14416; HEK293 T-REx D2, calcium flux, EC20 dopamine potentiation; potentiation, % at 10 µM; 0.34% of 340,000 active;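 active means potentiation over 3 SD above the plate norm, cut at about 30% in these data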; further: 0% is about no effect
#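 Tetracycline-induced HEK293 T-REx cells force-coupled to calcium signalling expressed D2; compounds were pin-added after a 10 s baseline, read kinetically 180 s, then an EC20 dopamine challenge followed with a further 180 s calcium read.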
# D2 ag-2 – activates the human D2 dopamine receptor. activation, % at 2 µM. P14416. 0.53% of 340,000 active. HEK293 T-REx D2 cells, calcium flux agonist mode;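 active means activation over 3 SD above normal in the single-dose calcium agonist read, cut at about 30% in these data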; further: 0% is about no effect
#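 Agonism is scored from calcium flux in a force-coupled, inducible HEK293 cell line expressing D2, read kinetically for 180 s after compound addition against dopamine controls.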
# * marks the source's active call; other numbers are inactive results; u = inconclusive; x = no result shown; ! = not active in a repeat. Shown are actives, neighbours in structure and some others; about 2.4% of the full set was active somewhere.
SMILES,D2 PAM-1,D2 ag-1,D2 antagonist,D2 PAM-2,D2 ag-2
CCCCCCc1cc2cc(C(=O)OCC)c(=O)oc2cc1O,-6,-4,-2,3,5
Cc1cccc(S(=O)Cc2ccc(C(=O)NC3CCN(Cc4ccccc4)CC3)o2)c1 (stereo not drawn),-35,-7,44*,-19,0
Cc1cc(=O)oc2cc(OCCSCCN3CCCC3)ccc12,-10,-6,3,-11,-1
C=Cc1ccc(N=Cc2c(O)ccc3ccccc23)cc1,3,-1,44*,16,2
CS(=O)(=O)c1ccc(NCC2CCCO2)c([N+](=O)[O-])c1 (stereo not drawn),-9,-5,-1,125*,0
O=C(NCc1ccccc1)Nc1cccn(Cc2ccc(Cl)cc2)c1=O,-9,-7,-25,2,0
O=C(Cn1nnc(-c2ccc3c(c2)OCO3)n1)NCc1ccccc1,-1,2,-4,-3,1
COC(=O)c1c(-c2cccs2)csc1NC(=O)CN1CCOCC1,-13,-4,-15,33*,1
Cc1ccc(Cl)cc1N1CCN(S(=O)(=O)c2cn(C)cn2)CC1,-8,-2,-2,-5,2
CN1C(=O)C2(C(C#N)=C(N)N(c3cc(Cl)cc(Cl)c3)C3=C2C(=O)CC(C)(C)C3)c2ccccc21 (stereo not drawn),15,1,33*,-2,1
CCCCCCc1cc2cc(/C(N)=N/NC(=O)c3ccncc3)c(=O)oc2cc1O,-7,3,-2,14,34*
Cc1cccc(S(=O)(=O)NC(=O)C2(C)CCN2C(=O)C2(c3ccc(Cl)cc3)CCC2)c1 (stereo not drawn),-11,-1,x,x,x
Cc1noc(C)c1S(=O)(=O)Nc1ccc(C(=O)Nc2ccc(Br)cc2)cc1,x,x,x,0,0
C/C(=N\NC(=O)c1ccc(Br)cc1)C1C(=O)c2ccccc2C1=O,-14,-2,-2,-4,3
COc1ccc(C2CNC(=O)C2)cc1OC1CCCC1 (stereo not drawn),-2,-4,71*!,-4,70*!
O=C(NC1CCN(Cc2cccc([N+](=O)[O-])c2)CC1)c1ccccc1,-15,4,74*,-26,-2
Cn1c(=O)oc2cc(S(=O)(=O)N3CCC(C(=O)N4CC=C(c5ccccc5)CC4)CC3)ccc21,5,-4,41*,22,0
C[C@@H]1CCCCO[C@@H](CN(C)S(=O)(=O)c2cn(C)cn2)[C@@H](C)CN([C@H](C)CO)C(=O)c2cc(N(C)C)ccc2O1,2,-6,x,x,x
CN1CCN(C2=Cc3ccccc3Sc3cc(F)c(Cl)cc32)CC1,-45,-2,74*,-26,1
O=C(CN1CCN(C2CCCCC2)CC1)c1c[nH]c2ccccc12,-31,-2,42*,-24,1
CC(=O)c1cccc(NC(=O)c2ccc3ccccc3c2)c1,2,0,31*,-3,0
CN1CCN(C(=S)c2ccc(-c3cccc([N+](=O)[O-])c3)o2)CC1,-12,-2,0,0,-1
Cc1ccc(NC(=O)COC(=O)c2ccc(CN3CCCC3=O)cc2)c(Cl)c1,11,7,35*,0,0
CCOC(=O)N1CCN(C(=O)c2cc(C)no2)CC1,-2,-3,21,30*,0
CC(C)(CO)N=C1NS(=O)(=O)c2cc([N+](=O)[O-])ccc21,90*,u,15,0,0
SMILES,D2 PAM-1,D2 ag-1,D2 antagonist,D2 PAM-2,D2 ag-2
O=C(Nc1ccc2c(c1)OCO2)c1cnn2cccnc12,-5,-1,69*,28,0
COc1cc(O)c(C(CCN2CCOCC2)c2ccc(N(C)C)cc2)c(OC)c1 (stereo not drawn),-10,-1,-40,0,0
Cc1ccc(S(=O)(=O)N2CCN(Cc3ccc4c(c3)OCO4)CC2)cc1,x,x,x,-31,0
CCCc1[nH]nc2c1C1(CCN(C(=O)OCc3ccccc3)CC1)C(C#N)=C(N)O2,12,2,8,4,1
O=C(NCCCN1CCN(c2ccccc2)CC1)C1CCCN(c2ncnc3c2nc2n3CCCCC2)C1 (stereo not drawn),-29,0,59*,-29,12
Cc1ccc(CCNC(=O)c2c(C)oc3ncn(CC(C)C)c(=O)c23)cc1,x,x,x,4,0
CCc1nn2c(=O)cc(COC(=O)c3cccs3)nc2s1,x,x,x,19,0
COc1cccc(N2CCN(c3ccc4nnc(CCC(=O)N5CCC(C)CC5)n4n3)CC2)c1,13,-2,-9,-1,1
Cc1nnc(NC(=O)CSc2nnc(C(C)NC(=O)c3ccccc3F)n2C)s1 (stereo not drawn),-5,-2,16,-10,0
N#Cc1cccc(NC(=O)Nc2cccs2)c1,-22,3,1,-1,0
Cc1cc(C)c2c(N)c(C(=O)N/N=C/c3ccccc3)sc2n1,-20,2,-5,-5,0
Cc1nc2ccccc2n2c(O)c(CC(=O)O)cc12,79*,14,2,-7,2
COc1ccc(CN2CCN(Cc3ccc4ccccc4c3)CC2)cc1OC,-14,-5,5,-16,1
COc1ccccc1NC(=O)c1cc2c(=O)oc3ccc(C)cc3c2s1,x,x,x,0,0
Cc1cc(C)n(CC(=O)c2ccc(Cl)cc2)n1,2,4,12,39*,0
CC1(C)CC(NCc2ccccc2)CCO1 (stereo not drawn),-8,-3,-13,38*,1
COc1ccc(-c2sc3ccc(OC)cc3c2-c2ccc(OC)c(F)c2)cc1,-3,-5,1,2,0
CCCc1cc(=O)n2[nH]c(C)c(-c3ccccc3)c2n1,-39,-8,x,x,x
Cc1ccc(-n2ncc(C(=O)NCCN3CCc4ccccc4C3)c2C2CCN(C(=O)OC(C)(C)C)CC2)c(C)c1,x,x,x,-17,x
CN(C)CCCn1c(SCC(=O)Nc2sc3c(c2C#N)CCCC3)nnc1-c1ccncc1,-15,0,39*,-4,0
COc1cc2[nH]c(-c3ccc(C)cc3)cc(=O)c2cc1OC,-31,1,84*,-20,-1
O=C(NCc1ccncc1)C(=O)NCC(c1ccco1)N1CCN(c2ccccc2F)CC1 (stereo not drawn),-1,7,1,-12,34*
O=C(c1n[nH]c2ccccc12)N1CCOCC1,-5,0,39*,-12,1
COc1cccc(-c2cc(=O)c3cc(NC(C)=O)ccc3[nH]2)c1,-19,-1,34*,0,1
COc1ccc(C(=O)O/N=C(\N)c2ccccc2)cc1OC,u,10,-6,5,1
O=C(NCc1ccco1)c1ccc(S(=O)(=O)N2CCCc3ccccc32)cc1,-4,1,40*,-13,3
CCCCOC(=O)C1=C(C)NC(=O)NC1c1cccc([N+](=O)[O-])c1 (stereo not drawn),-4,-4,24,0,-1
